Source: PubChem BioAssay AID624170 (National Center for Advancing Translational Sciences (NCATS), 2012)
The whole screen tested about 410,000 compounds, of which about 850 (0.21%) were called active. Roughly 2% stayed inconclusive and do not appear here. For the sample, actives were picked, then their nearest neighbours and some compounds at random. Unmarked numbers belong to inactive results. The call rests on the fitted dose curve; in most records, active means well fitted inhibition curve with a large enough effect; inconclusive means small, poorly fitted or top-dose-only effect, or another doubt; inactive means no such curve, though single readings can be large or run the other way.
On the % scale 0 is the no-effect control and ±100 the full control effect; potency means the concentration at half of the fitted maximal effect.

Each compound was assayed against Glutaminase kidney isoform, mitochondrial (Homo sapiens) (UniProt O94925) (assay: qHTS for Inhibitors of Glutaminase (GLS)). Conditions: GLS enzymatic activity, qHTS titration; series mostly up to 45.5 µM; activity change, negative = inhibition: at the top concentration.
Chain of Glutaminase kidney isoform, mitochondrial (Homo sapiens) (O94925 whole entry, looked up, canonical isoform): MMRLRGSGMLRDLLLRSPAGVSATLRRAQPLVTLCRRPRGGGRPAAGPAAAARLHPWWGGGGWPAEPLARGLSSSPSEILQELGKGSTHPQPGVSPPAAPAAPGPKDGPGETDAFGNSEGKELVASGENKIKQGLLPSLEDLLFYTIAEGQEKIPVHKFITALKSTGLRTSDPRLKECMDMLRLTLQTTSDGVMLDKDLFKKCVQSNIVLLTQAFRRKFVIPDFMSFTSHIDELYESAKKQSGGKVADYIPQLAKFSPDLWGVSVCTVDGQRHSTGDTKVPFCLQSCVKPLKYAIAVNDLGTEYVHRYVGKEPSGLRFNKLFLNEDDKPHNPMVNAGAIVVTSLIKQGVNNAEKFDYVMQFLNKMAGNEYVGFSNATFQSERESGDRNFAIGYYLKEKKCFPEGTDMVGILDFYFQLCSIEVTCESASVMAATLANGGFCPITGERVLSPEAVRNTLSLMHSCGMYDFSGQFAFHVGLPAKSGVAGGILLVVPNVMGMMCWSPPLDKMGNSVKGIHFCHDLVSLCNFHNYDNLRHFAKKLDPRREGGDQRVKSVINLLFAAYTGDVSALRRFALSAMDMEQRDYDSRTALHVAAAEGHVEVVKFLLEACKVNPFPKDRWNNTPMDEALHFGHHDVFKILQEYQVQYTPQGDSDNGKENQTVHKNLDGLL
From the text: Glutaminase (GLS) catalyzes the hydrolysis of glutamine into glutamate and ammonia. It plays a critical role in glutaminolysis, which is an important energy source for proliferating cells. It was shown that c-Myc, an oncogenic transcription factor known to regulate microRNAs and to stimulate cell proliferation, increases glutamine metabolism by stimulating the expression of GLS via direct suppression of miR23a and miR23b.
GLS is also thought to play a pathogenic role on HAD using a human HIV-1 infected macrophage system. […] GLS inhibition limits glutamate release and provides neuroprotection against HIV-1 infected macrophages.
The overall goal of this project is to identify small molecule inhibitors of GLS through quantitative high throughput screening (qHTS) of the MLSMR. A validated potent and selective inhibitor can be used as a tool molecule to further study the pharmacology of its target as well as explore its potential therapeutic application in cancer and inflammatory neurological disorders, such as HIV1-associated dementia (HAD) and multiple sclerosis.
NIH Chemical Genomics Center [NCGC]
NIH Molecular Libraries Probe Centers Network [MLPCN]
Assay Submitter (PI): Barbara S. Slusher, Johns Hopkins University
Three 3 uL of hKGA is dispensed into black well 1536-well plates in 45 mM KH2PO4 (pH 8.2), 0.02% Tween-20. Then 23 nL of compounds are added through pin tool transfer. To this, 1 uL of 1mM L-Glutamine and 1 uL of a solution of L-Glutamateoxidase, HRP, Amplex red are added. Plate is centrifuged for 25 sec before an initial fluorescence read is obtained on the ViewLux, after 30 min of RT incubation, the final read is taken on the ViewLux.
In the case of CCOC(=O)Cc1cccc(-c2cc(CCCCCCc3ccc(O[C@H]4O[C@H](COC(C)=O)[C@@H](OC(C)=O)[C@H](OC(C)=O)[C@@H]4OC(C)=O)c(-c4cccc(CC(=O)OCC)c4)c3)ccc2O[C@H]2O[C@H](COC(C)=O)[C@@H](OC(C)=O)[C@H](OC(C)=O)[C@@H]2OC(C)=O)c1, the “activity change, negative = inhibition” value is reported as 3.57%. Cc1ccc(Cn2c(CNC(=O)Cc3cccc(C)c3)nc3cccnc32)cc1 was tested, and the “activity change, negative = inhibition” value was 1.55%. CCCN(CC)[C@@H](CC)C(=O)Nc1c(C)cccc1C was tested, and the “activity change, negative = inhibition” value was 3.2%. Cc1ccc(-n2c(SCC(=O)NCCC3=CCCCC3)nc3n[nH]c(C)c3c2=N)cc1Cl was tested, and the “activity change, negative = inhibition” value was -5.74%. For NC(=O)C(=O)N/N=C/c1ccc([N+](=O)[O-])o1, the “activity change, negative = inhibition” value was -7.32%. For O=C(O)/C=C/C(=O)NNc1ccc([N+](=O)[O-])cc1, the Potency was 11.2 µM (active). With COc1ccc(NC(=O)c2sc3nc[nH]c(=O)c3c2C)cc1 the “activity change, negative = inhibition” value was -11%. For CCOc1ccc(-n2c(SCC(=O)NCc3ccccc3)nc3n[nH]c(C)c3c2=N)cc1, the “activity change, negative = inhibition” value was -24.6%. With O=C(O)c1cccc(S(=O)(=O)Nc2ccc(O)cc2Sc2nc3ccccc3s2)c1 the Potency was 14.1 µM (active). In the case of CC1(C)S[C@@H]2[C@H](NC(=O)COc3ccccc3)C(=O)N2C1C(=O)OCc1ccccc1 (stereo not given in full), the “activity change, negative = inhibition” value is reported as 4.77%. In the case of CCOC(=O)Nc1ccc2c(c1)N(C(=O)CN1CCN3CCCC3C1)c1ccccc1CC2 (stereo not given), the “activity change, negative = inhibition” value is reported as 0.588%. For O=C(Nc1ccc(O)cc1)c1ccccc1O, the “activity change, negative = inhibition” value was 18.9%. COc1ccc(CCNC(=O)CCCCn2c(=O)c3ccccc3n(Cc3ccccc3)c2=O)cc1OC was tested, and the “activity change, negative = inhibition” value was -3.74%. In the case of COc1ccc(-n2c(SCC(=O)Nc3ccc(Cl)c(C)c3)nc3n[nH]c(C)c3c2=N)cc1, the “activity change, negative = inhibition” value is reported as -1.2%. For CC1(C)[C@H](O[C@H]2O[C@H](C(=O)O)[C@@H](O)[C@H](O)[C@H]2O[C@@H]2O[C@H](C(=O)O)[C@@H](O)[C@H](O)[C@H]2O)CC[C@@]2(C)[C@H]1CC[C@]1(C)[C@H]2C(=O)C=C2[C@H]3C[C@@](C)(C(=O)O)CC[C@]3(C)CC[C@]21C, the “activity change, negative = inhibition” value was 14.9%. For Cc1cc(C)c2nc(SCC(=O)N(C)C3CCS(=O)(=O)C3)cc(C)c2c1 (stereo not given), the “activity change, negative = inhibition” value was -2.3%. O=C(Nc1ccccc1)c1nnsc1S(=O)(=O)c1ccc(Cl)cc1 was tested, and the Potency was 14.1 µM (active). CCCC[C@H]1C(=O)N(c2ccccc2)N(c2ccc(O)cc2)C1=O was tested, and the “activity change, negative = inhibition” value was -6.67% [at 20 µM]. In the case of COc1ccc(S(=O)(=O)NCc2cccn2Cc2cccc(C)c2)cc1Cl, the “activity change, negative = inhibition” value is reported as -10.6%. CC(=O)OC[C@H]1O[C@@H](O[C@H]2[C@H](O)[C@@H](OC(=O)c3ccccc3C(=O)O)[C@H](O)O[C@@H]2COC(C)=O)[C@H](O)[C@@H](OC(=O)c2ccccc2C(=O)O)[C@@H]1O was tested, and the Potency was “inactive”. Cc1ccnc(-n2sc3ccccc3c2=O)n1 was tested, and the Potency was 10 µM (active). FC(F)(F)COc1nc(N2CCCCC2)nc(N2CCNCC2)n1 was tested, and the “activity change, negative = inhibition” value was -3.1%. With O=C(Nc1ccccc1Cl)N1CCC(CN2CCCC2)CC1 the “activity change, negative = inhibition” value was 3.88%. With COc1cc(C(=O)N2CCC(c3ccncc3)CC2)cc(OC)c1OC the “activity change, negative = inhibition” value was -16%. Cc1ccc(-c2ncc(Cl)cc2-c2ccc(S(C)(=O)=O)cc2)cn1 was tested, and the “activity change, negative = inhibition” value was 5.57%. O=P(O)(O)OC[C@H](O)CO was tested, and the “activity change, negative = inhibition” value was -1.43%. For FCOC(C(F)(F)F)C(F)(F)F, the “activity change, negative = inhibition” value was -0.0238%. Cc1cccc(C(=O)Nc2ccc(-c3nc4ccccc4s3)c(C)c2)c1 was tested, and the “activity change, negative = inhibition” value was 7.67%. CCOc1ccc(NC(=O)c2c(NC(=O)Cc3ccccc3)sc3c2CCC(C)C3)cc1 (stereo not given) was tested, and the “activity change, negative = inhibition” value was -27.7%. In the case of O=C(Nc1ccccc1Cl)N1CCC(CN2CCCCC2)CC1, the “activity change, negative = inhibition” value is reported as -5.88%. In the case of COc1ccc(OC)c(NC(=O)Cn2c(=O)n(Cc3ccccc3)c(=O)c3ccccc32)c1, the “activity change, negative = inhibition” value is reported as -4.18%. COCCCn1c(Cc2csc(Nc3cccc(Cl)c3)n2)nnc1SCC(=O)OC1CCCCC1 was tested, and the Potency was 12.6 µM (active). In the case of C=Cc1ccc(C(=O)N2CCCC(CCC(=O)N3CCN(c4ccccn4)CC3)C2)cc1 (stereo not given), the Potency is reported as 17.8 µM (active). With Cc1c(O)cc2c(c1C)O[C@](C)(CCC[C@H](C)CCC[C@H](C)CCCC(C)C)CC2 the “activity change, negative = inhibition” value was 1.97%. With NNc1nnc(NN)c2ccccc12 the “activity change, negative = inhibition” value was 18.4%. With Cc1nc2nc(SCC(=O)NC3CCC(C)CC3)nn2c(C)c1Cc1ccccc1Cl (stereo not given) the “activity change, negative = inhibition” value was -5.16%. With C=CC1=C(C(=O)O)N2C(=O)[C@@H](NC(=O)/C(=N\OCC(=O)O)c3csc(N)n3)[C@H]2SC1 the Potency was 12.6 µM (active). With CC(O)COc1ccccc1 (stereo not given) the “activity change, negative = inhibition” value was -9.16%. With OCC(CO)NC1C[C@](O)(CO)[C@@H](O)[C@H](O)[C@H]1O (stereo not given in full) the “activity change, negative = inhibition” value was -5.08%. COCCCn1c(SCC(=O)NC2CCCC2)nnc1-c1ccccc1 was tested, and the “activity change, negative = inhibition” value was -2.76%. In the case of Cc1c(CCC(=O)O)c(=O)oc2cc3occ(-c4ccccc4)c3cc12, the Potency is reported as 11.2 µM (active). With COc1cc(Cl)c(C)cc1NC(=O)CCc1nc2cccnc2n1Cc1cccs1 the “activity change, negative = inhibition” value was 0.67%. For COc1cccc(-n2c(SCC(=O)NC3CCCCC3)nc3n[nH]c(C)c3c2=N)c1, the Potency was 10 µM (active). CCOC(=O)c1ccc(NC(=O)CSc2nc3c([nH]c4ccccc43)c(=O)n2C)cc1 was tested, and the “activity change, negative = inhibition” value was -2.03%. In the case of Cc1cc(NC(=O)c2cccc(Cl)c2)ccc1-c1cc2ccccc2oc1=O, the “activity change, negative = inhibition” value is reported as -8.99%. With O=C(Nc1cccc(Cl)c1)c1csnn1 the “activity change, negative = inhibition” value was -8.09%. O=C(/C=C/c1cccc(F)c1)NC1CC1 was tested, and the “activity change, negative = inhibition” value was 4.05%. CCC[C@H]1C(=O)N2C(N(C)C)=Nc3ccc(C)cc3N2C1=O was tested, and the “activity change, negative = inhibition” value was -12.6% [at 20 µM]. For CO[C@H]1C[C@@H](O[C@@H]2[C@@H](C)O[C@@H](O[C@@H]3/C(C)=C/CC4C[C@@H](C[C@]5(C=C[C@@H](C)[C@H](C6CCCCC6)O5)O4)OC(=O)[C@@H]4C=C(C)[C@@H](O)[C@H]5OC/C(=C\C=C\[C@@H]3C)[C@]54O)C[C@H]2OC)O[C@@H](C)[C@@H]1O, the “activity change, negative = inhibition” value was -20%. CCCCC(=O)OCC(=O)[C@H]1[C@H](C)C[C@@H]2[C@@H]3C[C@@H](F)C4=CC(=O)C=C[C@]4(C)[C@@]3(F)[C@@H](O)C[C@@]21C was tested, and the “activity change, negative = inhibition” value was -8.67%. COc1cc([C@@H]2c3cc4c(cc3[C@@H](O[C@@H]3O[C@@H]5CO[C@@H](C)O[C@H]5[C@H](O)[C@H]3O)[C@H]3COC(=O)[C@H]23)OCO4)cc(OC)c1OP(=O)(O)O was tested, and the “activity change, negative = inhibition” value was -14.1%. In the case of CCOC(=O)Nc1ccc2c(c1)N(C(=O)CCCl)c1ccccc1[S@]2=O, the “activity change, negative = inhibition” value is reported as -1.48%. In the case of Cn1c(=O)c2c(nc(NCCc3ccccc3)n2Cc2ccccc2Br)n(C)c1=O, the “activity change, negative = inhibition” value is reported as 4.52%. For COc1cc(/C=C2/SC(=S)N(Cc3ccccc3)C2=O)cc(OC)c1O, the Potency was 20 µM (active). With Cc1nnc(C(=O)NC(C)(C)c2nc(C(=O)NCc3ccc(F)cc3)c(O)c(=O)n2C)o1 the “activity change, negative = inhibition” value was 5.68%. For Cn1c(=O)c2c(nc(NCCNC(=O)c3ccco3)n2Cc2ccccc2F)n(C)c1=O, the “activity change, negative = inhibition” value was -2.17%. For Cc1cccc(NC(=O)CSc2nc(-c3ccco3)cc(C(F)(F)F)n2)c1C, the “activity change, negative = inhibition” value was 8.96%. For CC1(C)OC2CC(=O)OC[C@@]23C1CC(=O)[C@]1(C)C3CC[C@@]2(C)C(c3ccoc3)OC(=O)C3O[C@@]321 (stereo not given in full), the “activity change, negative = inhibition” value was -16.2%. With O=c1oc2ccccc2cc1-c1csc(Nc2ccc(O)cc2)n1 the Potency was 2.82 µM (active). For O=C(O)CCCCC(=O)O, the “activity change, negative = inhibition” value was -1.94%.
